3T3 cytotox – NIH 3T3 cell cytotoxicity; NIH 3T3 viability, CellTiter-Glo ATP luminescence, 48-72 h; Potency, µM (doses to about 96.7 µM), inactives show top-dose activity change, negative = cytotoxicity, hits mostly inhibitors; 94,000 compounds, 4.3% hits; also: nearly all actives have a fitted effect of over 55% in size
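Viability of NIH 3T3 cells after 48 or 72 hr compound treatment at 37 °C was assessed by CellTiter-Glo, with luminescence imaged following a 10 min room-temperature step.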
hNpr1 antagonist – blocks ANP-stimulated signaling of human Npr1 receptor | HEK293 hNpr1 GloSensor cGMP, ANP-stimulated luminescence | P16066 | AID 1347048 | 76,000 compounds, 1.6% hits | Potency, µM (highest dose often 46.3 µM), without a hit: top-dose activity change, negative = inhibition, most hits filed as inhibitors; calls by dose curve; also: nearly all actives have a fitted effect of over 60% in size
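Compound pre-incubated 30 min at room temperature on GloSensor-loaded HEK293 cells stably carrying hNpr1 and the pGS-40F cGMP biosensor. Stimulation uses hNppA at 0.1 nM final; luminescence is taken at baseline and 20 min post-agonist.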
FLuc inh – blocks purified firefly luciferase enzyme activity; P08659; purified P. pyralis luciferase, luminescence, biochemical; Potency, µM (doses to about 115 µM), actives largely listed as inhibitors; 76,000 compounds, 2.5% hits; also: nearly all actives have a fitted effect of over 65% in size
Target sequence (P08659 whole entry, looked up): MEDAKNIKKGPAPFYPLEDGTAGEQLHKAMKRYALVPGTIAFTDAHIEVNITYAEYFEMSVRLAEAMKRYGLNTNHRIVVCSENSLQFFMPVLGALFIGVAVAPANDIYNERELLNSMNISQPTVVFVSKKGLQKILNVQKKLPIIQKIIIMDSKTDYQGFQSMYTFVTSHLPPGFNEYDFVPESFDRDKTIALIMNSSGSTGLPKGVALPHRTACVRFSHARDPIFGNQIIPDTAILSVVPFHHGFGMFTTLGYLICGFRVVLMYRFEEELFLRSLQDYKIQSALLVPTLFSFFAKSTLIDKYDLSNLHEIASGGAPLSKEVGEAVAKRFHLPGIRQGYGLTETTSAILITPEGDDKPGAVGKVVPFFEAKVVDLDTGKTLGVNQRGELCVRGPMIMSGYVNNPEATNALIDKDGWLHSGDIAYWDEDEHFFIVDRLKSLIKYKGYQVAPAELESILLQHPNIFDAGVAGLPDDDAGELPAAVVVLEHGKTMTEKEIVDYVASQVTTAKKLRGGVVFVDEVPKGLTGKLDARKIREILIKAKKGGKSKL
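Luminescence read by CCD imager after adding enzyme (10nM final) to wells holding compound, titrated in qHTS. Substrates 10uM each D-luciferin and ATP; buffer 50mM Tris acetate pH 7.5, 10mM Mg acetate, Tween-20, BSA.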
HEK cytotox – HEK 293 cell cytotoxicity; HEK 293 viability, ATP luminescence (CellTiter-Glo), 48-72 h; Potency, µM (top dose mostly 115 µM), inactives show at the highest dose activity change, negative = cytotoxicity, actives largely listed as inhibitors; 94,000 compounds, 6.6% hits; AID 1345083; also: nearly all actives have a fitted effect of over 60% in size
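HEK 293 seeded at 250 cells/well receive compound via pintool. After 48 or 72 hr at 37 degree Celsius, 5% CO2 and 95% humidity, CellTiter-Glo is dispensed and luminescence read following 10 min at room temperature.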
* hit, by the source's call; i = inactive; ? = inconclusive; nt = no result shown; [ ] = dose if it differs, or a comment. This is a sample that favours compounds with a hit; in the whole collection about 11% have one here. Unless noted, calls follow the shape of the dose curve; as a rule, active = well fitted curve in the direction sought with a large enough effect; inconclusive = small, poorly fitted or top-dose-only effect, or another doubt; inactive = no such curve, though single readings can be large; an effect the other way counts as inactive or inconclusive. % is scaled to controls: 0 for no effect and ±100 for the full control effect; potency is read from the fitted curve at half-maximal effect.

SMILES | 3T3 cytotox | hNpr1 antagonist | FLuc inh | HEK cytotox
Cn1ncc2c(C(=O)NCc3cccc(F)c3)cc(-c3ccc(C(F)(F)F)cc3)nc21 | -29% | nt | nt | 40µM*
CC1=C[C@@H](CNC(=O)C2CCC2)[C@H](C(C)C)C[C@H]1Cc1nc2ccc(F)cc2[nH]1 | 40µM* | ? | i | 28µM*
O=C1CC2(CCN(S(=O)(=O)c3cccs3)CC2)Oc2cc(Cl)ccc21 | ? | 1% | i | ?
Cn1c(C(=O)N2CCc3c(n(CCOc4ccccc4)n(-c4ccccc4)c3=O)C2)cc2ccccc21 | ? | -20% | i | ?
CC(C)CN(CC1CN(C(=O)c2cccc(Cl)c2)CCO1)C(=O)c1cccc2ccccc12 (centres undefined) | ? | -20% | i | 35µM*
COc1ccc(-c2cn3c(n2)CO[C@@H](CNCc2nccn2C)C3)cc1 | -8%[174 µM] | 7%[70.6 µM] | ? | -7%[172 µM]
Cc1ccc(-c2ccccc2CN)cc1Cl | 35µM* | nt | nt | 35µM*
Cc1cccc(NC(=O)Nc2ccc(C)n(CC(=O)NC(C)C)c2=O)c1 | -24% | -2% | 7.1µM* | ?
CCOC(=O)C1(Cc2cccc(OC)c2)CCCN(C(=O)CSc2ccncc2)C1 (centres undefined) | -12% | -3% | i | 28µM*
c1ccc(COc2ccc(CN3CCN(C4CCNC4)CC3)cc2)cc1 (centres undefined) | 45µM* | -27% | ? | ?
CN1C(=O)[C@@H]2C[C@@H](CN2Cc2ccccc2F)Oc2ccccc21 | -9%[138 µM] | 0%[70.6 µM] | i | -10%[172 µM]
O=C(c1ccc2cccnc2c1O)N1CCCC(CCc2ccccc2F)C1 (centres undefined) | ? | 4% | i | ?
O=C(NC1CCN(CCn2nc3n(c2=O)CCCC3)C1)c1cccnc1 (centres undefined) | -13%[138 µM] | nt | nt | -1%[172 µM]
Cn1ncc2c(C(=O)NCCc3ccccn3)cc(-c3cc(Cl)cc(Cl)c3)nc21 | -18% | nt | nt | -3%
C[S+](=O)([O-])CCn1ncc2cc(OCc3cccc(-c4cccc(F)c4)c3)ccc21 | ? | 40µM* | ? | ?
CNC(=O)c1cc(C2CC2)nc2onc(C3CCN(C(=O)c4ccc(OC)cc4)C3)c12 (centres undefined) | -20% | nt | nt | ?
Cc1ccc(-c2ncc(C(=O)NCCN(C)C3CCCCC3)c(-c3ccncc3)n2)cc1 | 25µM* | 1% | i | 20µM*
CC1CCN(c2ccc(-c3cccc(NC(=O)NC(C)C)c3)nn2)CC1 | -17% | 2.2µM* | 0.25µM* | ?
CCC(NC(=O)c1ccc2nc(-c3ccc(F)cc3)cn2c1)c1ncc(C)[nH]1 (centres undefined) | ? | -6% | 7.9µM* | ?
CN1CCN([C@@H]2[C@H](O)[C@H](CO)O[C@@H]2CN(Cc2ccc(Cl)cc2)Cc2cccc(Cl)c2)CC1 | 28µM* | ? | i | ?
COCc1nc(-c2ccc(OC3CCN(C(=O)Cc4c[nH]c5ccccc45)C3)cc2)no1 (centres undefined) | ? | ? | i | 35µM*
COCCNC(=O)[C@H]1C[C@H](Oc2ccccc2)CN1Cc1cccnc1 | i | 2% | i | i
COc1cccc(-c2cccc(CN3CCCC3C(=O)NC3CC3)c2)c1 (centres undefined) | ? | nt | nt | 45µM*
Cc1nn(-c2ccccc2)c2c1C(C(C)C)N(C1CCCN(C(=O)Cc3ccc(F)cc3)C1)C2=O (centres undefined) | ? | nt | nt | 25µM*
OC[C@@H]1CN(CC2CC2)C[C@H]1c1nc(-c2ccncc2)no1 | -11% | 0% | 35µM* | -3%
SMILES | 3T3 cytotox | hNpr1 antagonist | FLuc inh | HEK cytotox
O=C(NC1CC1)c1ccc2c(c1)CC(=O)N2Cc1ccc(F)cc1 | ? | -2% | i | -1%
Cc1ccccc1-c1nccc2c(=O)cc(-c3cccnc3)oc12 | 25µM* | 4%[70.6 µM] | i | 112µM*
CC(C)c1nc(-c2ccc(OC3CCN(C(=O)Cc4c[nH]c5ccccc45)C3)cc2)no1 (centres undefined) | ? | ? | i | ?
Cc1cc(C)cc(-c2ccc(CN3C4CCC3CN(C(=O)c3ccncc3)C4)cc2)c1 | ? | nt | nt | 45µM*
C=CCNC(=O)N[C@H]1CCN2C(=O)c3ccc(Cl)cc3NC(=O)[C@@H]2C1 | 32µM* | 3%[70.6 µM] | i | ?
CCc1nc2c(c(-c3ccc(O)cc3)n1)CCN(Cc1ccc(C(F)(F)F)cc1)CC2 | ? | ? | i | 45µM*
CCn1ccnc1CN(C)Cc1cn(Cc2ccccc2)nc1-c1ccc2c(c1)OCO2 | ? | -10% | i | ?
COc1cccc(Nc2ncc3c(n2)C(C)(C(=O)Nc2nc(C)cs2)CC3)c1 (centres undefined) | ? | -27%[70.6 µM] | i | 50µM*
O=C(C1CCCN(C(=O)C2CC2)C1)N1CCC(N2CCOCC2=O)CC1 (centres undefined) | -14% | nt | nt | -2%
Cc1ccc(C2=NC3(CCN(C(=O)Cc4ccc(Cl)cc4)CC3)ON2)cc1 | -21% | -3% | i | -25%
c1ccc(-c2noc(-c3cncnc3NC3CCCCCC3)n2)cc1 | i | 3% | i | 3%
COCCN1CC(CO)C2(CCN(Cc3cc(F)c(F)cc3F)CC2)C1 (centres undefined) | 1% | 1% | i | ?
COc1ccc(-c2nccc3c(=O)cc(-c4cccnc4)oc23)cc1OC | 22µM* | 0%[70.6 µM] | i | -7%[172 µM]
COc1ccc(-c2cn3c(n2)CO[C@@H](CNC2CCOCC2)C3)cc1 | -12%[138 µM] | 3%[70.6 µM] | i | -7%[172 µM]
COc1ccc2ccc(OCc3nc(C(=O)N4CCCC(C)(CO)C4)co3)cc2c1 (centres undefined) | ? | 11µM* | ? | ?
COCCCNC(=O)C1CCCN1Cc1ccc(-c2cncnc2)cc1 (centres undefined) | -22% | nt | nt | -1%
CCCn1ccnc1CN1CCCC12CCN(c1ccc(C(F)(F)F)cn1)CC2 | ? | -1% | i | 35µM*
O=C(c1ccoc1)N1CC(Oc2cccc(-c3nc(-c4ccccc4)no3)c2)C1 | ? | 5% | ? | ?
O=C(C1CC1)N1CCc2nc(-c3ccc(Cl)cc3)nc(-c3ccccc3)c2C1 | ? | -1% | i | 40µM*
COCCNC(=O)C1CCN(c2nccc(Nc3ccccc3F)n2)CC1 | ? | nt | nt | 5%
Cc1cc(=O)n(CC(=O)Nc2ccc3c(c2)OCO3)c(-c2ccc(Cl)cc2)n1 | ? | -24% | i | ?
O=C(CNC(=O)c1cccc(-c2ccc(C(F)(F)F)cc2)c1)NCc1cccc(Cl)c1 | ? | nt | nt | 28µM*
Cc1cc(C)n(-c2cccc(CN3CCN(C4CCNC4)CC3)c2)n1 (centres undefined) | i | 4% | i | i
O=c1n(CCN2CCCC(N[S+](=O)([O-])c3cccc(C(F)(F)F)c3)C2)nc2n1CCCC2 (centres undefined) | -26% | nt | nt | -2%

Screens as filed in PubChem.
